± gives the standard deviation of the averaged measurements. In all, about 25,000 sequences were measured (“ln(normalized median fluorescence intensity)”: median about 10, highest 2% from about 12 on). Many of the other results were omitted from the sample, so the highest values are more common in it than they were.
test system: PfAP2-G AP2 domain (GST-tagged); experiment: gcPBM binding intensity (ln(normalized median fluorescence intensity)); higher = stronger DNA binding
How it was run: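 After 1 h on an Agilent 4 × 180k array of primer-extended double-stranded 36-bp intergenic genomic probes and negative controls, bound GST-tagged P. falciparum DNA-binding domains were detected with Alexa488 anti-GST antibody and scanned at 488 nm. The domains had been expressed in E. coli, and binding took place in 1× PBS with 1% milk, 0.2 mg/ml BSA, 0.5% salmon testes DNA and 0.03% Triton X-100. Binding intensity is the highest Masliner-normalised natural-log median intensity across replicate spots of either probe orientation.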

Sequence | gcPBM binding intensity (ln)
TATAATTATATTTGGAGTACAAATTTTTTTTTTTTT [XGTACX_site7494] | 11.5 ± 0.9
TTTTACAAATGTTTTACACACACATAATTGTATCAA [CACACA_site4166] | 10.1 ± 0.13
GATGATGTTTATTTGTGTACATATTAATACTTAATA [XGTACX_site1902] | 11.4 ± 0.82
ATATATATATACATACGTACACACAAATATTAAAAT [XGTACX_site4007] | 11.6 ± 1.2
AACACAAGAACAGAACGTACACACACATATATATAT [XGTACX_site7347] | 11.3 ± 0.61
ATAAATAATATAAATACACACTAAAAAAGATATATA [CACACA_site6397] | 10.01 ± 0.014
AATTTTTTAAATGTGTGTACATATTATTTAAATAAT [XGTACX_site5967] | 11.5 ± 0.73
TACATTTATAATAATACACACATAAATTTACATTTT [CACACA_site3463] | 10.1 ± 0.16
TAGTAACTTGTATTCACACAAATTATATTATATTAC [CACACA_site5041] | 9.965 ± 0.021
GATATATATATTCACACACACATGGAAATATATATA [CACACA_site382] | 9.88 ± 0.028
ATAAAAGATATTTTTACACACTTTTGATGAGATCGT [CACACA_site3053] | 10.08 ± 0.057
TATTAAAAGGTGAGTACACACATATATGTGTATATA [CACACA_site7070] | 11.4 ± 0.83
TATACACATATATAAAGTACATATATGTGTAAAAAA [XGTACX_site8582] | 11 ± 0.64
AATGAATATTAAAGGAGTACACATAATAAGTAAGAA [XGTACX_site7354] | 11.7 ± 0.99
ATGTGTTGGGAAAAGGCATGCACTTTTTTTTTTTTT [TGCATGCA_site707] | 10.2 ± 0.11
TATTCCCCCAAACACACACACACACCCACATACCAC [CACACA_site2304] | 11.1 ± 0.78
AGGCACGTGTTATATACACACATAATCAAATAAACT [CACACA_site7852] | 10 ± 0.11
CAAAAATAAATATAAACACACAATAAATAAATAAAT [CACACA_site891] | 9.74 ± 0.057
AATTAATAAAAAAGGTGTACAGTAAATGCAATAATC [XGTACX_site7956] | 11.7 ± 0.99
TTTTTTTTTTTTGTGCGTACATACCATTTTAATAAT [XGTACX_site2760] | 11.6 ± 0.92
CCAATGAGGATATATACACACATACATTAAAAAAAT [CACACA_site5090] | 10 ± 0.17
GATATAATTATGTGTACACAATTTTTTTTTTTTTTT [CACACA_site4501] | 11.7 ± 0.87
AAATATTATGTACGCACACACATTTTTGATATATAA [CACACA_site7755] | 11.5 ± 0.88
TTCCAAAATTGCACATGTACAAAATTCTCCAATATG [XGTACX_site3419] | 10.9 ± 0.62

Sequence | gcPBM binding intensity (ln)
AATGAAGACTTTTTTACACACTTCATATCTTATAGA [CACACA_site7046] | 9.99 ± 0.028
CGAATATATTCTAGACGTACTATATAATATATATAT [XGTACX_site4953] | 11.1 ± 0.69
ACATATATATATATATATATATATATATTTATTTAT [CACACA_negctrl_site734] | 10.2 ± 0.39
ATTTATGAAAAGTAAAGTACACACAGGAAAAAAAAA [XGTACX_site3564] | 11.4 ± 0.72
AAAAAAAAAATTTACTGTACACATTTGGGATACTCA [XGTACX_site5191] | 11.7 ± 0.76
AATGGAAAAATAGGCACACACACATAAATACAGATA [CACACA_site4844] | 10.3 ± 0.18
ATATGTATATTTTTGATGTGCTTTTATTTGGTTATT [CACACA_negctrl_site626] | 10.01 ± 0.035
GTGTAATATGAAATGTGTACACACGCACACACAAAA [XGTACX_site6180] | 11.7 ± 1.1
TCTTCACCACGTGGAAGTACATAAAAAGATACACAA [XGTACX_site4747] | 11.4 ± 0.93
TATATATATATATATTGTACTTTATTTTATATATTC [XGTACX_site5697] | 11.2 ± 0.71
AAAACTATTAAATGTAGTACATAATTATTGAAATAA [XGTACX_site8716] | 11.6 ± 0.91
AATAATTAAATATATTTATAACAGGAAAATATTTAT [XGTACX_negctrl_site175] | 10.2 ± 0.16
ATATAATTTAATTTCTGTACATAAGAGAAAAAACAA [XGTACX_site4865] | 11.1 ± 0.64
ATATAATTACATTGATGTACACGAAATGATTAACAT [XGTACX_site5183] | 11.7 ± 1.1
AGATAAGATATATACACACACATAAATACGTACAAA [CACACA_site6639] | 11.6 ± 0.78
GCACTCGTAAAAAGCACACATATAAAAACATTTATA [CACACA_site322] | 10.2 ± 0.26
TAAATAATATAATTATGTACGTATTTCTTTATTTTA [XGTACX_site8410] | 11.4 ± 0.83
GTTAAAATAATATGGTGTACAAATATATAAGTTCAT [XGTACX_site3262] | 11.4 ± 0.79
TATATATAAAGGTGTACACATATATATATATCTGTA [CACACA_site5311] | 11.7 ± 0.98
TACGTTTTAAAACACACACACAAAAAAAAAAAAAAA [CACACA_site3876] | 9.97 ± 0.64
TAATATATTAATTTTTGTACTTAATTATATGTTTTT [XGTACX_site5654] | 10.9 ± 0.63
ACATATAAAATGTATACACACAAATATTACATATAT [CACACA_site1472] | 10.1 ± 0.11
TTTTTTTTTTTTGAGTGTACTAAAATATTACCTTTT [XGTACX_site646] | 11.2 ± 0.99
GTTATTCTTAATTTTTGTACACATTTTTATATTATT [XGTACX_site7227] | 11.4 ± 0.7

Sequence | gcPBM binding intensity (ln)
ATAATTTCAATATTTAATATCATATATATATATTTT [GTGCAC_negctrl_site713] | 9.56 ± 0.13
TATTTTGTTCTTTCCACACACAAATACATATATTGT [CACACA_site4071] | 10.3 ± 0.24
TAATATATTAATATATGTACGTATTTTTATTAATAT [XGTACX_site5346] | 11.6 ± 0.93
GAAAACAAATATGTAGCACACATTCACATAATATAT [CACACA_site8731] | 9.97 ± 0.014
TATAAATACATACGTACACACAAATATTAAAATATA [CACACA_site5129] | 11.5 ± 0.87
CATATATACGCATACACACACACACCCACACCCACA [CACACA_site1725] | 10.6 ± 0.52
TACAAATTAATATGTACACACAAATATATATATATA [CACACA_site1977] | 11.4 ± 0.87
GGAAACCTTTTTTTTACACACAATATATTAAGACTT [CACACA_site4899] | 9.86 ± 0.014
ATAATATGAAGAAGCACACTCAATTAAATACAGATA [CACACA_site4690] | 9.97 ± 0.071
GTATATTTCTTTAAATGTACACATTTTTTTAAAGAG [XGTACX_site1225] | 11.4 ± 0.98
ATATATATATAGTACGCACACATAGTTGTACATTAA [CACACA_site2787] | 12 ± 1.3
ATTGTTTTTTTTTCTTTGTGGAATGAATGAATATAT [XGTACX_negctrl_site603] | 10 ± 0.19
TCATTTCACAGACACACACACACAAGATATTTCCTT [CACACA_site7774] | 10.1 ± 0.11
CATATTGGTATGCTCATGCACTTTTATTTTGTTATT [GTGCAC_site9553] | 10.2 ± 0.13
AATAAAAAAAATAGCATACACACATATATACATATA [CACACA_site659] | 9.75 ± 0.028
TATATATTATATATATGTACATAATTCCATGTTTAG [XGTACX_site3943] | 11.2 ± 0.81
TATATATATATATGGGGTACAAATGGTCAGTATTAT [XGTACX_site1223] | 11.7 ± 0.97
AAAAAAAAAAAAAAAAGTACACATCATTTTATGAAA [XGTACX_site1402] | 11.7 ± 0.76
TAAAATTTTGTTTGTTGTACTTATTTTCGTGTCAAC [XGTACX_site8277] | 11.6 ± 1
AAACGATTAATGTGTACACACATAGTTATAAACCTA [CACACA_site2110] | 11.6 ± 0.91
AAAATTAAAAAGAACACACAAATATATCTATAATAA [CACACA_site7660] | 9.81 ± 0.26
TTTAAATATATTCAATCACACACATTCGTTTTTTTT [CACACA_site7962] | 9.77 ± 0.24
AGAAAAAAAAAAAGTACACACATATAATATATATAT [CACACA_site2973] | 11.6 ± 1.2
AAATAAAATTTTATGTGTACGCAAAAAGTTGTAAGC [XGTACX_site8911] | 11.9 ± 1.3

Sequence | gcPBM binding intensity (ln)
AATACAATATAAAGGTGTACATATATATATATATAT [XGTACX_site68] | 11.4 ± 0.9
ACTATTATTAAAAATTGTACTTTCTATAAATTTTTT [XGTACX_site7825] | 11.1 ± 0.62
TTCTATATATATATAGACAAACGATAAAATAAAAAA [GTGCAC_negctrl_site142] | 10.1 ± 0.23
ATTTTAGATGAAAAAGCACACAACATATATATATAT [CACACA_site2295] | 10.2 ± 0.43
TATAAATAGAGGAAGCGTACATATATATATATATAT [XGTACX_site4993] | 11.3 ± 1
GCCCCCTAAAAAATTACACACGAAAAAAATGAATTT [CACACA_site9128] | 11.7 ± 1.2
GTATTATATTTCAACTGTACGTAAAACTATTAAAAT [XGTACX_site3679] | 11.7 ± 1.1
ATATGTATTAAGTGTACACATATAATGGGTTTGTTA [CACACA_site5682] | 11.7 ± 0.95
AGAATTAAAATAATACGTACACACATGTATAATACA [XGTACX_site1878] | 11.5 ± 0.82
TTATTTATTTATATAGTGCAATAAACACATAAATAG | 10.1 ± 0.26
CAAACCCACCAACACACACACACAAAAATGATTAAA [CACACA_site2432] | 10.2 ± 0.35
AAATATATATTCATGTGTACACACAAAAAAAAATAA [XGTACX_site4552] | 11.6 ± 0.84
ATATATATATATATATGTACTAAATATTCATCCTTA [XGTACX_site6039] | 11 ± 0.65
AATTTTGAGATGTGGTGTACACAAAATTAGTTAGAC [XGTACX_site7033] | 11.7 ± 0.98
AATAAATTATTATGTACACACATAATAGTATATATA [CACACA_site1820] | 11.4 ± 0.85
ATCTTATCATTTTAAAGTACATAATTAATTCTTTTT [XGTACX_site3999] | 11.2 ± 0.67
AAAAAAAAGAAAAACACACACATATATATATATAAT [CACACA_site4707] | 9.72 ± 0.042
AAAAAAAAAAAAAAAAGTACACAAATTTTAAAAATT [XGTACX_site3006] | 11.6 ± 0.88
ATTATATTAAAATACACACCCAAATATTAAAAAGAT [CACACA_site5613] | 10.4 ± 0.19
TATTTTTTTTTTTAATGTACAAACAAATTATGTTGG [XGTACX_site2873] | 10.8 ± 0.57
AATATATATTAATACACACACACATATATATATATA [CACACA_site3786] | 10.3 ± 0.47

Reference: the supplement of paper PMC11417369
